Records with an inconclusive call do not appear. Where a call stands in place of a potency, no number is given. The source made the active and inactive calls. Calls come from the whole dose curve; as a rule, active = well fitted inhibition curve with a large enough effect; inconclusive = small, poorly fitted or top-dose-only effect; inactive = flat fitted curve, though single readings scatter. Non-standard residues stand in square brackets, D forms with d. Residues, ends and D or L forms follow the SMILES beside them. Orn = NCCC[C@H](N)C(=O)O
System: astro (control astrocytes)
Test: Drug repurposing screens with cells derived from glioblastoma tumor samples (AID 1345199); note: nearly all actives have a fitted effect of over 40% in size
Settings: viability, ATP luminescence, 48 h; series mostly up to 45.9 µM
How it was run: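 Four patient lines of CD133+ GBM neurospheres were screened at several concentrations; hits were retested in those lines plus three slower-growing GBM lines, using 48-hour treatment and ATP-based viability.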
Potency is the fitted concentration of half-maximal effect.

Row | SMILES | Potency
1 | C[C@]12C=CC(=O)C=C1CC[C@@H]1[C@@H]2[C@@H](O)C[C@@]2(C)[C@H]1CC[C@]2(O)C(=O)COC(=O)CCC(=O)O | inactive
2 | COC(=O)[C@H]1[C@H]2C[C@@H]3c4[nH]c5ccccc5c4CCN3C[C@H]2C[C@@H](OC(=O)c2cc(OC)c(OC)c(OC)c2)[C@@H]1OC | inactive
3 | CC(C)(C)C(=O)OCOC(=O)[C@@H]1N2C(=O)[C@@H](N=CN3CCCCCC3)[C@H]2SC1(C)C | inactive
4 | Cc1cc(CC(C)CC(C)(C)C)n(O)c(=O)c1 (centres undefined) (tested in a mixture with another compound) | 20 µM (active)
5 | COC(=O)C1=C(C#N)NC(C)=C(C(=O)OC(C)C)C1c1cccc([N+](=O)[O-])c1 (centres undefined) | inactive
6 | C[C@]12CCC(=O)C=C1CC[C@@H]1[C@@H]2[C@@H](O)C[C@@]2(C)[C@H]1CC[C@]2(O)C(=O)COP(=O)(O)O | inactive
7 | COC(=O)CCC(=O)CN | inactive
8 | O=C(O)c1cc(=O)c2c3nc4ccccc4oc-3cc(=O)c2[nH]1 | inactive
9 | C=CCSSSCC=C | inactive
10 | CC[N+](CC)(CC)CCC(O)(c1ccccc1)C1CCCCC1 (centres undefined) | inactive
11 | Cc1c(C)c2c(c(C)c1O)CC[C@@](C)(CCC[C@H](C)CCC[C@H](C)CCCC(C)C)O2 | inactive
12 | CC1(C)S[C@@H]2[C@H](NC(=O)[C@@H](NC(=O)N3CCNC3=O)c3ccccc3)C(=O)N2[C@H]1C(=O)O | inactive
13 | O=S(=O)(O)O | inactive
14 | CO/N=C(\C(=O)N[C@@H]1C(=O)N2C(C(=O)O)=C(CSc3cnns3)CS[C@H]12)c1csc(N)n1 | inactive
15 | O=S(=O)(O)c1cc(O)c2c(N=Nc3ccc(Nc4ccccc4)c4c(S(=O)(=O)O)cccc34)cc(S(=O)(=O)O)cc2c1 | 14.1 µM (active)
16 | C=C(NC(=O)C(=C)NC(=O)c1csc(C2=N[C@@H]3c4csc(n4)[C@H]4NC(=O)c5csc(n5)[C@H]([C@](C)(O)[C@@H](C)O)NC(=O)[C@H]5CSC(=N5)C(=CC)NC(=O)C([C@@H](C)O)NC(=O)c5csc(n5)[C@]3(CC2)NC(=O)[C@H](C)NC(=O)C(=C)NC(=O)[C@H](C)NC(=O)C([C@@H](C)CC)NC2C=Cc3c([C@H](C)O)cc(nc3C2O)C(=O)O[C@@H]4C)n1)C(N)=O (some centres undefined) | inactive
17 | NCc1ccccc1CC(=O)N[C@@H]1C(=O)N2C(C(=O)O)=C(CSc3nnnn3CC(=O)O)CS[C@H]12 | inactive
18 | CN1C(=O)CN2CCc3ccccc3C2c2cc(Cl)ccc21 (centres undefined) | inactive
19 | CC(C)C[C@@H]1NC(=O)[C@H](CCCN)NC(=O)[C@H](C(C)C)NC(=O)[C@@H]2CCCN2C(=O)[C@@H](Cc2ccccc2)NC(=O)[C@H](CC(C)C)NC(=O)[C@H](CCCN)NC(=O)[C@H](C(C)C)NC(=O)[C@@H]2CCCN2C(=O)[C@@H](Cc2ccccc2)NC1=O (cyclo(V[Orn]L[dF]PV[Orn]L[dF]P)) | 3.98 µM (active)
20 | COc1ccc(CCNC[C@H](O)c2ccc(O)cc2)cc1OC | inactive
21 | CC(=O)OCC(=O)[C@@]12OC3(CCCC3)O[C@@H]1C[C@H]1[C@@H]3CCC4=CC(=O)C=C[C@]4(C)[C@@]3(F)[C@@H](O)C[C@@]12C | inactive
22 | CCOC(=O)C1=C(C)NC(C)=C(C(=O)OCC)C1c1ccccc1C=CC(=O)OC(C)(C)C | 20 µM (active)
23 | CCC(=O)OCC(=O)[C@@]1(OC(=O)CC)[C@H](C)C[C@H]2[C@H]3[C@H]([C@@H](O)C[C@@]21C)[C@@]1(C)C=CC(=O)C=C1C[C@H]3Cl | inactive
24 | C#C[C@]1(O)CC[C@H]2[C@@H]3CCC4=CCCC[C@@H]4[C@H]3C(=C)C[C@@]21CC | 35.5 µM (active)
25 | CCCC(=O)Nc1ncnc2c1ncn2[C@@H]1O[C@@H]2COP(=O)(O)O[C@H]2[C@H]1OC(=O)CCC | inactive
26 | Nc1c(Br)cc(Br)cc1CNC1CCC(O)CC1 (centres undefined) | inactive
27 | CC(=O)N(CC(C)C(=O)O)c1c(I)cc(I)c(N)c1I (centres undefined) | inactive
28 | CCNC(=O)[C@@H]1CCCN1C(=O)[C@H](CCCN=C(N)N)NC(=O)[C@H](CC(C)C)NC(=O)[C@@H](Cc1c[nH]c2ccccc12)NC(=O)[C@H](Cc1ccc(O)cc1)NC(=O)[C@H](CO)NC(=O)[C@H](Cc1c[nH]c2ccccc12)NC(=O)[C@H](Cc1cnc[nH]1)NC(=O)[C@@H]1CCC(=O)N1 | 8.91 µM (active)
29 | CCC(=O)NCCC1CCc2ccc3c(c21)CCO3 (centres undefined) | inactive

— PubChem BioAssay (NCATS)
